Experimental data published in PubChem BioAssay (NCATS).
“And” between values parts separate entries of the source, which are not always exact repeats. Equal values may be shown once. Inconclusive results are not listed. Some compounds were tested as several samples or in several runs, with calls that do not always agree. The source made the active and inactive calls. Calls follow the shape of the dose curve; as a rule, active = well fitted inhibition curve with a large enough effect; inconclusive = small, poorly fitted or top-dose-only effect; inactive = flat fitted curve, though single readings scatter.

Tests used:
PC15 = experiment: qHTS profiling for inhibitors of Plasmodium falciparum proliferation (AID 504749); also: potency is read from the fitted curve at half-maximal effect; conditions: P. falciparum in erythrocytes, SYBR Green DNA, 72 h; series mostly up to 28.7 µM
In short: (§1)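 Parasite proliferation within erythrocytes, 72 h exposure. Endpoint: SYBR Green I fluorescence after overnight lysis at room temperature. Controls: 0.29 uM artemisinin, DMSO.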

PC26 = experiment: as above; conditions: P. falciparum in erythrocytes, SYBR Green DNA, 72 h; series mostly up to 28.7 µM
In short: as §1

PC49 = experiment: as above; conditions: P. falciparum in erythrocytes, SYBR Green DNA, 72 h; series mostly up to 28.7 µM
In short: as §1

SC27B = experiment: as above; conditions: P. falciparum in erythrocytes, SYBR Green DNA, 72 h; series mostly up to 28.7 µM
In short: as §1

TAB109 = experiment: as above; conditions: P. falciparum in erythrocytes, SYBR Green DNA, 72 h; series mostly up to 28.7 µM
In short: as §1

TAB113 = experiment: as above; conditions: P. falciparum in erythrocytes, SYBR Green DNA, 72 h; series mostly up to 28.7 µM
In short: as §1

TAB165 = experiment: as above; conditions: P. falciparum in erythrocytes, SYBR Green DNA, 72 h; series mostly up to 28.7 µM
In short: as §1

CRL-7250 [1] = experiment: Cytotoxic Profiling of Annotated Libraries Using Quantitative High-Throughput Screening (AID 1296008); conditions: Five cell lines viability, CellTiter-Glo ATP luminescence, 48-72 h; max response: active compounds read low; also: potency is read from the fitted curve at half-maximal effect; as to max response: % is scaled to controls: 0 for no effect and ±100 for the full control effect
In short: (§2)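 Compounds were pin-transferred onto cells and incubated 48 or 72 hr at 37 degree Celsius, 95% humidity. CellTiter-Glo was added, plates sat 10 min at room temperature, then ATP-coupled luminescence was imaged as the viability read-out.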

HEK293 = experiment: as above; conditions: Five cell lines viability, CellTiter-Glo ATP luminescence, 48-72 h; max response: active compounds read low
In short: as §2

HaCat [2] = experiment: as above; conditions: Five cell lines viability, CellTiter-Glo ATP luminescence, 48-72 h; max response: active compounds read low
In short: as §2

KB-3-1 = experiment: as above; conditions: Five cell lines viability, CellTiter-Glo ATP luminescence, 48-72 h; max response: active compounds read low
In short: as §2

NIH3T3 = experiment: as above; conditions: Five cell lines viability, CellTiter-Glo ATP luminescence, 48-72 h; max response: active compounds read low
In short: as §2

HACAT [3] = experiment: qHTS assay to identify novel small-molecules to repurpose for Merkel cell carcinoma treatment (AID 1296009); conditions: MCC and control cell lines, CellTiter-Glo viability, 72 h; at 44.8 µM (top of the series) unless noted
In short: (§3)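 qHTS format: cells treated with library compounds in DMSO across 8 (NPC) or 11 (MIPE) concentrations. Readout after 72 hr at 37 degree celsius was CellTiter-Glo luminescence.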

HEK293T = experiment: as above; conditions: MCC and control cell lines, CellTiter-Glo viability, 72 h; at 44.8 µM (top of the series) unless noted
In short: as §3

MCC-13 = experiment: as above; conditions: MCC and control cell lines, CellTiter-Glo viability, 72 h; series mostly up to 46 µM
In short: as §3

MCC-26 = experiment: as above; conditions: MCC and control cell lines, CellTiter-Glo viability, 72 h; series mostly up to 46 µM
In short: as §3

MKL-1 = experiment: as above; conditions: MCC and control cell lines, CellTiter-Glo viability, 72 h; series mostly up to 46 µM
In short: as §3

MKL-2 = experiment: as above; conditions: MCC and control cell lines, CellTiter-Glo viability, 72 h; series mostly up to 46 µM
In short: as §3

CRL-7250 [4] = experiment: as above; conditions: MCC and control cell lines, CellTiter-Glo viability, 72 h; at 44.8 µM (top of the series) unless noted
In short: as §3

W2 = experiment: qHTS profiling for inhibitors of Plasmodium falciparum proliferation (AID 504749); also: potency is read from the fitted curve at half-maximal effect; conditions: P. falciparum in erythrocytes, SYBR Green DNA, 72 h; series mostly up to 28.7 µM
In short: as §1
Also: nearly all actives have a fitted effect of over 60% in size.

CN1C(=O)CCS(=O)(=O)C1c1ccc(Cl)cc1 (stereo unspecified)
inactive: Potency (PC15) | Potency (PC26) | Potency (PC49) | Potency (SC27B) | Potency (TAB109) | Potency (TAB113) | Potency (TAB165) | max response (CRL-7250 [1]) -0.906% and -1.81% | max response (HEK293) -9.62% | outcome (HEK293) | outcome (HaCat [2]) | max response (KB-3-1) -6.09% and -6.07% | max response (NIH3T3) 2.05% and -20.3% | outcome (HACAT [3]) | outcome (HEK293T) | outcome (MCC-13) | Potency (MCC-26) | Potency (MKL-1) | Potency (MKL-2)

COP(=S)(OC)Oc1cc(Cl)c(Cl)cc1Cl
inactive: max response (CRL-7250 [1]) -8.37% | max response (HEK293) 1.74% | max response (HaCat [2]) 4.52% | max response (KB-3-1) -14.4% | max response (NIH3T3) -6.48% | outcome (MCC-13) | Potency (MCC-26) | Potency (MKL-1)
active: Potency (KB-3-1) 0.146 µM

C[N+]1(CCF)[C@@H]2CC[C@H]1CC(OC(=O)C(O)(c1ccccc1)c1ccccc1)C2 (stereo partly specified)
inactive: outcome (CRL-7250 [1]) | max response (HEK293) -5.81% | outcome (HaCat [2]) | max response (KB-3-1) -9.39% | outcome (NIH3T3) | outcome (CRL-7250 [4]) | outcome (HACAT [3]) | outcome (MCC-13) | Potency (MCC-26) | Potency (MKL-1) | Potency (MKL-2)

CCC1(CC)C(=O)C=CNC1=O
inactive: Potency (PC15) | Potency (PC26) | Potency (PC49) | Potency (SC27B) | Potency (TAB109) | Potency (TAB113) | Potency (TAB165) | Potency (W2) | max response (CRL-7250 [1]) -2.85% | max response (HEK293) 4.85% | max response (HaCat [2]) -9.12% | max response (KB-3-1) -0.338% | max response (NIH3T3) 1.41% | outcome (MCC-13) | Potency (MCC-26) | Potency (MKL-1) | Potency (MKL-2)

CC(=O)OCC1=C(C(=O)O)N2C(=O)[C@@H](N)[C@H]2SC1
inactive: max response (CRL-7250 [1]) -3.91% | outcome (CRL-7250 [1]) | max response (HaCat [2]) -3.66% and 4.2% | max response (KB-3-1) -19.8% | outcome (KB-3-1) | max response (NIH3T3) 1.92% and 4.65% | outcome (CRL-7250 [4]) | outcome (MCC-13) | Potency (MCC-26) | Potency (MKL-1)

Clc1cccc(SC2CCNCC2)n1
inactive: Potency (PC15) | Potency (PC26) | Potency (PC49) | Potency (SC27B) | Potency (TAB109) | Potency (TAB113) | Potency (TAB165) | Potency (W2) | max response (CRL-7250 [1]) -0.448% | max response (HEK293) 1.87% | max response (HaCat [2]) -6.24% | max response (KB-3-1) -11.2% | max response (NIH3T3) 4.41% | outcome (MCC-13) | Potency (MCC-26) | Potency (MKL-1) | Potency (MKL-2)

O=C(O)CCCc1ccc(N(CCCl)CCCl)cc1
inactive: Potency (PC15) | Potency (PC26) | Potency (PC49) | Potency (SC27B) | Potency (TAB109) | Potency (TAB113) | Potency (TAB165) | outcome (CRL-7250 [1]) | max response (HEK293) -24.7% | outcome (HaCat [2]) | max response (KB-3-1) 1.55% | outcome (KB-3-1) | max response (NIH3T3) -8.46% and -0.549% | outcome (CRL-7250 [4]) | outcome (HACAT [3]) | outcome (MCC-13) | Potency (MKL-1) | Potency (MKL-2)

CCc1cc2c(s1)-n1c(C)nnc1CN=C2c1ccccc1Cl
inactive: outcome (CRL-7250 [1]) | max response (HEK293) -15.5% | max response (HaCat [2]) -1.07% | max response (KB-3-1) -14.4% | outcome (NIH3T3) | outcome (CRL-7250 [4]) | outcome (MCC-13) | Potency (MCC-26) | Potency (MKL-1) | Potency (MKL-2)

CC(C)(C)NCC(O)c1cc(Cl)c(N)c(C(F)(F)F)c1 (stereo unspecified)
active: Potency (PC15) 11.2 µM | Potency (PC49) 11.2 µM | Potency (TAB165) 7.94 µM | Potency (W2) 5.36 µM
inactive: outcome (CRL-7250 [1]) | outcome (HEK293) | max response (HaCat [2]) -13.5% | max response (KB-3-1) 5.51% | outcome (NIH3T3) | outcome (CRL-7250 [4]) | outcome (HEK293T) | outcome (MCC-13) | Potency (MKL-1) | Potency (MKL-2)

CC[N+]1(CC)CCC(OC(=O)C(O)(c2ccccc2)c2ccccc2)C1 (stereo unspecified)
inactive: max response (CRL-7250 [1]) -3.85% | max response (HEK293) 3.52% | outcome (HaCat [2]) | max response (NIH3T3) 4.46% | outcome (HACAT [3]) | outcome (MCC-13) | Potency (MKL-1) | Potency (MKL-2)

CC(C)c1cccc(C(C)C)c1O
inactive: Potency (PC15) | Potency (PC49) | Potency (SC27B) | Potency (TAB109) | Potency (TAB113) | Potency (TAB165) | Potency (W2) | max response (CRL-7250 [1]) -8.58% and -1.5% | outcome (HaCat [2]) | max response (KB-3-1) 9.44% | max response (NIH3T3) 0.687% | outcome (HACAT [3]) | outcome (HEK293T) | outcome (MCC-13) | Potency (MKL-1) | Potency (MKL-2)

CCCCCCC(=O)CCCCCC/C=C/C[C@@H](O)[C@H](O)[C@@](N)(CO)C(=O)O
inactive: Potency (PC15) | Potency (PC26) | Potency (PC49) | Potency (SC27B) | Potency (TAB109) | Potency (TAB113) | Potency (TAB165) | max response (CRL-7250 [1]) -1.04% | max response (HEK293) -0.716% | max response (KB-3-1) 4.21% and -11.8% | max response (NIH3T3) 0.482% | outcome (MCC-13) | Potency (MCC-26) | Potency (MKL-1) | Potency (MKL-2)

COC(=O)[C@@H](N)CCCN/C(N)=N/[N+](=O)[O-]
inactive: outcome (CRL-7250 [1]) | max response (HaCat [2]) -19.5% | max response (KB-3-1) -3.97% | max response (NIH3T3) 1.98% | outcome (CRL-7250 [4]) | outcome (HEK293T) | outcome (MCC-13) | Potency (MKL-1) | Potency (MKL-2)

C=CCC1(C(C)CC)C(=O)NC(=O)NC1=O (stereo unspecified)
inactive: outcome (CRL-7250 [1]) | max response (HEK293) 4.61% | max response (HaCat [2]) 2.69% | outcome (NIH3T3) | outcome (CRL-7250 [4]) | outcome (MCC-13) | Potency (MKL-1) | Potency (MKL-2)
